# Results reported in PubChem BioAssay (NCATS).
# Results filed as inconclusive are left out. A call without a number means that no potency is given here. Calls of active or inactive are those of the source. Unless noted, calls follow the shape of the dose curve; as a rule, active = well fitted curve in the direction sought with a large enough effect; inconclusive = small, poorly fitted or top-dose-only effect, or another doubt; inactive = no such curve, though single readings can be large; an effect the other way counts as inactive or inconclusive. *1 amine or outer side, *2 acyl side, *3 side chain or, on linkers, in order; H or OH if unused. Where a SMILES comes first, the peptide text is derived from it. Bridges are numbered along the chain shown (N, C = ends). Roman numbers before positions name the chains, in order. [ ]: non-standard residue; d: D form. ξ: configuration not given here. Actinocin(9to1) = Cc1c2oc3c(C)ccc(C(=O)[*:1])c3nc-2c(C(=O)[*:2])c(N)c1=O; ξNMeV = CNC(C(=O)O)C(C)C; ξV = CC(C)C(N)C(=O)O; Sar = CNCC(=O)O
# Experiments:
# [1] = Identifying Small Molecule Inhibitors of Pancreatic Cancer Stem Cells (A2780, Spheroid) (AID 1259357); conditions: Potency: A2780 spheroid viability;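 also: compound exposure lasted 48 h before the ATP luminescence read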
# Method in brief: (§1)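 Monolayer and spheroid cultures are compared. Spheroids form over 14 days in stem cell medium on hydrogel-coated low-attachment plates, then are exposed to compound for 48 h before CellTiter-Glo luminescence.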
# [2] = Identifying Small Molecule Inhibitors of Pancreatic Cancer Stem Cells (SN12C, Adherent) (AID 1259358);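 also: cell survival measured after 48 h of compound exposure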; also: potency is read from the fitted curve at half-maximal effect
# Method in brief: (§2)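 Adherent (2D) versus sphere (3D) formats; spheres generated 14 d in SCM beforehand. Compound transferred by pin tool after 4 h, 48 h incubation, CellTiter-Glo endpoint.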
# [3] = Identifying Small Molecule Inhibitors of Pancreatic Cancer Stem Cells (Panc1, Spheroid) (AID 1259359);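 also: potency is read from the fitted curve at half-maximal effect; compound exposure lasted 48 h before reading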
# Method in brief: as §1
# [4] = Identifying Small Molecule Inhibitors of Pancreatic Cancer Stem Cells (SN12C, Spheroid) (AID 1259360); conditions: Potency: SN12C spheroid viability; also: potency is read from the fitted curve at half-maximal effect
# Method in brief: as §1
# [5] = Identifying Small Molecule Inhibitors of Pancreatic Cancer Stem Cells (Panc1, Adherent) (AID 1259362); conditions: Potency: viability; also: potency is read from the fitted curve at half-maximal effect
# Method in brief: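 Pre-formed 14-day tumor spheroids or adherent cells dosed and incubated 48 h, 37C, 5% CO2. Viability assessed by CellTiter-Glo.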
# [6] = P-glycoprotein substrates identified in KB-3-1 adenocarcinoma cell line, qHTS therapeutic library screen (AID 1346986); also: nearly all actives have a fitted effect of over 60% in size
# Method in brief: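 Counter-screen: cherry-picked hits retested in the KB pair and in HEK-293 pcDNA/MDR-19 cells ± tariquidar. Primary screen used 72 h CellTiter-Glo viability in KB-3-1 and KB-8-5-11.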
# [7] = Identifying Small Molecule Inhibitors of Pancreatic Cancer Stem Cells (A278, Adherent) (AID 1259361);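 also: viability read after 48 h compound exposure; nearly all actives have a fitted effect of over 35% in size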
# Method in brief: as §2
# [8] = qHTS profiling of the MIPE4 collection as inhibitors of Plasmodium falciparum (DD2) proliferation (Rep 2) (AID 743346; call rule not given here); conditions: P. falciparum Dd2 in erythrocytes, SYBR Green DNA, 72 h; at 28.5 µM (top of the series) unless noted
# Method in brief: (§3)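 Erythrocytes infected with P. falciparum (0.3% parasitemia, 2.5% hematocrit) incubated with compounds 72 h at 37 C, 5% CO2. Lysis with saponin/Triton buffer containing SYBR Green I, overnight at room temperature in the dark; DNA fluorescence (485/535 nm) normalised to 0.29 uM artemisinin and DMSO.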
# [9] = qHTS profiling of the MIPE4 collection as inhibitors of Plasmodium falciparum (HB3) proliferation (AID 743347; call rule not given here); conditions: P. falciparum HB3 in erythrocytes, SYBR Green DNA, 72 h; at 28.5 µM (top of the series) unless noted
# Method in brief: as §3
# [10] = qHTS assay to identify small molecule inhibitors of chordoma cells - UCH-2 (AID 1259356)
# [11] = P-glycoprotein substrates identified in KB-8-5-11 adenocarcinoma cell line, qHTS therapeutic library screen (AID 1346987); also: nearly all actives have a fitted effect of over 65% in size
# Method in brief: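 P-gp-mediated resistance screen: KB-8-5-11 cells treated 72 h with compounds in dose-response. CellTiter-Glo viability.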
smiles,measurement,setting,value
CNC1CCN(C(Cc2cccc(-c3ccncc3)c2)C(=O)c2sc3c(F)ccc(F)c3c2Cl)CC1 (configuration not stated),Potency,[1],inactive
same,Potency,[2],26400 nM (active)
"Cc1c2oc3c(C)ccc(C(=O)N[C@@H]4C(=O)NC(C(C)C)C(=O)N5CCC[C@H]5C(=O)N(C)CC(=O)N(C)C(C(C)C)C(=O)O[C@@H]4C)c3nc-2c(C(=O)N[C@@H]2C(=O)NC(C(C)C)C(=O)N3CCC[C@H]3C(=O)N(C)CC(=O)N(C)C(C(C)C)C(=O)O[C@@H]2C)c(N)c1=O (some centres not stated) (I: T[ξV]P[Sar][ξNMeV] / II: T[ξV]P[Sar][ξNMeV]; ester I:1-I:C, II:1-II:C; linker I:N-II:N via Actinocin(9to1))",Potency,[3],4.7 nM (active)
same,Potency,[4],4.7 nM (active)
same,Potency,[5],13.2 nM (active)
Cc1cc(O)c(C(C)C)cc1O[C@@H]1O[C@H](CO)[C@@H](O)[C@H](O)[C@H]1O,Potency,[6],inactive
CCC1(O)CC2CN(CCc3c([nH]c4ccccc34)[C@@](C(=O)OC)(c3cc4c(cc3OC)N(C=O)[C@H]3[C@](O)(C(=O)OC)[C@H](OC(C)=O)[C@]5(CC)C=CCN6CC[C@]43[C@@H]65)C2)C1 (some centres not stated),Potency,[2],1180 nM (active)
same,Potency,[4],3320 nM (active)
same,IC50 (viability decrease),[7],418 nM (active)
same,Potency,[5],2.6 nM (active)
C=C1C(=CC=C2CCC[C@@]3(C)[C@@H]2CC[C@H]3[C@H](C)CCCC(C)C)C[C@@H](O)C[C@@H]1O,"parasite growth, % of control (lower = inhibition)",[8],29.8%
same,"growth, % of control",[9],19.8%
same,Potency,[10],inactive
C[C@@H]1CCN(C(=O)CC#N)C[C@@H]1N(C)c1ncnc2[nH]ccc12,"parasite growth, % of control (lower = inhibition)",[8],78.4%
same,"growth, % of control",[9],96.8%
same,Potency,[1],inactive
same,Potency,[2],inactive
same,Potency,[4],inactive
same,IC50 (viability decrease),[7],inactive
CCCCCCCC(=O)O,Potency,[10],inactive
same,Potency,[11],inactive
CCOc1ccc2c(c1)C(C)=CC(C)(C)N2,Potency,[10],inactive
same,Potency,[11],inactive
CNC(=O)c1ccc2cc([C@@]3(O)CCn4cncc43)ccc2c1,Potency,[6],inactive
same,Potency,[11],inactive
C/C(=C\CO)CC/C=C(\C)C(=O)O[C@H]1[C@H](OC2OC=C(C(=O)O)C3CCC(C)(O)C23)O[C@H](CO)[C@@H](O)[C@@H]1O (some centres not stated),Potency,[6],inactive
same,Potency,[11],inactive
